# According to PubChem BioAssay (EPA / NIEHS):
# Results filed as inconclusive are left out. A structure can be active in one record and inactive in another. Active and inactive are the calls of the source. How the source made its calls: active means hit-call score of the fitted dose curve at least 0.9, where 1 is the maximum; inconclusive means response in the unintended direction; inactive means score below 0.9.
# How the values were obtained:
# [1] = molecular target: Luciferin 4-monooxygenase (Photinus pyralis) (UniProt P08659); test: CCTE_Simmons_QuantiLum_inhib_2: CCTE's Firefly Luciferase Inhibition Assay, Simmons Lab (AID 2283767);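 on AC50: potency for inhibitors that lower luciferase luminescence relative to DMSO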
# In short: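 Cell-free recombinant firefly luciferase (5 ng/well) in 200mM potassium phosphate with 1 mg/ml BSA, 30 min at 37C with 8 concentrations from 5 nM to 87.5 uM [final], 0.5% DMSO. Luminescence read after D-luciferin (150uM)/dATP (147uM) reagent injection, pH 7.8; triplicates.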
# [2] = molecular target: zebrafish Estrogen Receptor (ESR1), esr1 (gene 259252) (UniProt P57717); test: ATG_zfER1_XSP1: Attagene TRANS-FACTORIAL Multi-Species (XSP1) HepG2 Assay for zebrafish Estrogen Receptor (ESR1) (AID 2283772)
# In short: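 Trans-activation readout: transfected zebrafish ER-Gal4 drives a UAS reporter in human HepG2 liver cells. After 24 h compound exposure (medium containing 3 nM 6-alpha-fluorotestosterone), induced reporter transcripts were quantified by RT-PCR with capillary electrophoresis, relative to DMSO.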
# [3] = test system: zebrafish Estrogen Receptor (ESR2B), gene 317733; test: ATG_zfER2b_XSP1: Attagene TRANS-FACTORIAL Multi-Species (XSP1) HepG2 Assay for zebrafish Estrogen Receptor (ESR2B) (AID 2283773)
# In short: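 HepG2 cells transiently transfected with GAL4-UAS reporter units for chimeric zebrafish ER2b-Gal4, with 3 nM 6-alpha-fluorotestosterone present; reporter mRNA measured 24 h after dosing by RT-PCR and capillary electrophoresis, gain versus DMSO.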
# [4] = test system: frog Estrogen Receptor (ESR2), gene 100174814; test: ATG_frER2_XSP1: Attagene TRANS-FACTORIAL Multi-Species (XSP1) HepG2 Assay for frog Estrogen Receptor (ESR2) (AID 2283774)
# In short: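 HepG2 cells transiently transfected with GAL4-UAS reporter units expressing chimeric frog ER-Gal4; 3 nM 6-alpha-fluorotestosterone present. After 24 h dosing, reporter mRNA quantified by RT-PCR and capillary electrophoresis; gain-of-signal fitted relative to DMSO.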
# [5] = ACEA_AR_agonist_AUC_viability: ACEA Biosciences xCELLigence Real-Time Cell Analysis on Androgen Receptor Agonism for Viability (AID 2283775);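 on AC50: viability read 80 hours after compound addition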
# In short: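 Real-time impedance tracking of 22Rv1 growth, readings every 5 min for 5 h then hourly; area-under-curve viability endpoint at 80 hours, relative to DMSO. Compounds at eight concentrations, 1:4 steps, top 100 uM, n = 2.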
# [6] = test system: frog Estrogen Receptor (ESR1), gene 398734; test: ATG_frER1_XSP1: Attagene TRANS-FACTORIAL Multi-Species (XSP1) HepG2 Assay for frog Estrogen Receptor (ESR1) (AID 2283777)
# In short: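 HepG2 cells transiently transfected with frog ER–GAL4 chimera and GAL4-UAS reporter, with 3 nM 6-alpha-fluorotestosterone present; 24 h dosing, reporter mRNA quantified by RT-PCR and capillary electrophoresis, gain of signal versus DMSO.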
# [7] = test system: zebrafish Estrogen Receptor (ESR2A), gene 317734; test: ATG_zfER2a_XSP1: Attagene TRANS-FACTORIAL Multi-Species (XSP1) HepG2 Assay for zebrafish Estrogen Receptor (ESR2A) (AID 2283778)
# In short: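 HepG2 cells transiently transfected with GAL4-UAS reporter units driven by a zebrafish ESR2A–Gal4 chimera; 24 h compound exposure with 3 nM 6-alpha-fluorotestosterone present. Reporter mRNA measured by RT-PCR with fluorescent capillary electrophoresis, fitted positive versus DMSO.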
# [8] = molecular target: chicken Estrogen Receptor (ESR1), ESR1 (gene 396099) (UniProt P06212); test: ATG_chERa_XSP1: Attagene TRANS-FACTORIAL Multi-Species (XSP1) HepG2 Assay for chicken Estrogen Receptor (ESR1) (AID 2283779)
# In short: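 HepG2 cells transiently transfected with GAL4-UAS reporter units for chimeric chicken ERα-Gal4, dosed 24 h with 3 nM 6-alpha-fluorotestosterone present. Reporter mRNA by RT-PCR and capillary electrophoresis; gain-of-signal fit versus DMSO.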
# [9] = molecular target: Estrogen receptor (Homo sapiens) (UniProt P03372); test: ATG_hERa_XSP1: Attagene TRANS-FACTORIAL Multi-Species (XSP1) HepG2 Assay for human Estrogen Receptor (ESR1) (AID 2283780)
# In short: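 HepG2 cells transiently transfected with GAL4-UAS reporter units and chimeric NR-Gal4 constructs; 24 h after dosing, reporter mRNA quantified by RT-PCR and capillary electrophoresis. Medium contained 3 nM 6-alpha-fluorotestosterone; activity fitted as gain-of-signal versus DMSO.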
# [10] = test system: turtle Estrogen Receptor (ESR1), gene 101933533; test: ATG_trERa_XSP1: Attagene TRANS-FACTORIAL Multi-Species (XSP1) HepG2 Assay for turtle Estrogen Receptor (ESR1) (AID 2283781)
# In short: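 Turtle ERa as a GAL4 chimera in transiently transfected HepG2 cells; reporter mRNA quantified 24 h after dosing by RT-PCR and capillary electrophoresis. 3 nM 6-alpha-fluorotestosterone present; gain of signal versus DMSO.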
# [11] = ACEA_ER_AUC_viability: ACEA Biosciences xCELLigence Real-Time Cell Analysis on Estrogen Receptor Agonism for Viability (AID 2283782);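 further: continuous compound exposure with impedance area under curve over 80 h; hit means loss of impedance signal meaning reduced cell growth or viability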
# In short: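 T47D cells preconditioned in phenol red-free RPMI with charcoal-stripped FBS, then dosed with 8-point 1:4 series from 100 uM (up to 0.5% DMSO). Impedance monitored up to ~80 h; area-under-curve loss versus DMSO taken as viability.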
# [12] = molecular target: Estrogen receptor beta (Homo sapiens) (UniProt Q92731); test: ATG_hERb_XSP1: Attagene TRANS-FACTORIAL Multi-Species (XSP1) HepG2 Assay for human Estrogen Receptor (ESR2) (AID 2283788)
# In short: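 HepG2 cells transiently transfected with GAL4-UAS multiplexed reporter units, 3 nM 6-alpha-fluorotestosterone present; 24 h exposure. Reporter mRNA measured by RT-PCR, fluorescent labelling and capillary electrophoresis; gain of signal fitted against DMSO.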
# [13] = molecular target: GAL4 Transcription Factor (Internal Marker), GAL4 (gene 855828) (UniProt P04386); test: ATG_GAL4_XSP1: Attagene TRANS-FACTORIAL Multi-Species (XSP1) HepG2 Assay for GAL4 Transcription Factor (Internal Marker) (AID 2283789)
# In short: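 HepG2 cells transiently transfected with multiplexed GAL4-UAS reporter units were exposed for 24 h with 3 nM 6-alpha-fluorotestosterone present. Reporter mRNA was quantified by RT-PCR, FAM labelling, HpaI digestion and capillary electrophoresis; background-control readout, gain-of-signal versus DMSO.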
# [14] = molecular target: AR (gene 367) (UniProt P10275); test: ACEA_AR_agonist_80hr: ACEA Biosciences xCELLigence Real-Time Cell Analysis on Androgen Receptor Agonism for Proliferation (AID 2283783);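 further: hits increase impedance growth signal above DMSO baseline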
# In short: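 Proliferation of 22Rv1 prostate cancer cells tracked by electrical impedance, endpoint taken at 80 hours after dosing. Eight-point 1:4 dilutions from 100 uM maximum final, duplicate; testosterone and MG132 as positive controls, assay media as negative.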
# [15] = molecular target: AR (gene 367) (UniProt P10275); test: ACEA_AR_antagonist_80hr: ACEA Biosciences xCELLigence Real-Time Cell Analysis on Androgen Receptor Antagonism for Proliferation (AID 2283787);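 further: 22Rv1 human prostate cancer cells with growth followed by electrical impedance; hits lower the impedance growth signal relative to DMSO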
# In short: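 22Rv1 cells in assay medium, growth tracked by electrical impedance; compounds eight-point 1:4 dilutions from 100 uM final, duplicate plates. Endpoint at 80 h; loss of signal versus DMSO.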
# [16] = ACEA_AR_antagonist_AUC_viability: ACEA Biosciences xCELLigence Real-Time Cell Analysis on Androgen Receptor Antagonism for Viability (AID 2283776);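 further: 22Rv1 human prostate cancer cells growing on impedance electrode plates; hits lower the growth signal relative to DMSO meaning cytotoxicity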
# In short: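 Viability endpoint from label-free cell-index monitoring: 22Rv1 cultures treated with an eight-point 1:4 dilution series starting at 100 uM final, AUC at 80 h fitted against DMSO.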
# Chain of zebrafish Estrogen Receptor (ESR1), esr1 (gene 259252) (P57717 whole entry, looked up, the tested form may be a part): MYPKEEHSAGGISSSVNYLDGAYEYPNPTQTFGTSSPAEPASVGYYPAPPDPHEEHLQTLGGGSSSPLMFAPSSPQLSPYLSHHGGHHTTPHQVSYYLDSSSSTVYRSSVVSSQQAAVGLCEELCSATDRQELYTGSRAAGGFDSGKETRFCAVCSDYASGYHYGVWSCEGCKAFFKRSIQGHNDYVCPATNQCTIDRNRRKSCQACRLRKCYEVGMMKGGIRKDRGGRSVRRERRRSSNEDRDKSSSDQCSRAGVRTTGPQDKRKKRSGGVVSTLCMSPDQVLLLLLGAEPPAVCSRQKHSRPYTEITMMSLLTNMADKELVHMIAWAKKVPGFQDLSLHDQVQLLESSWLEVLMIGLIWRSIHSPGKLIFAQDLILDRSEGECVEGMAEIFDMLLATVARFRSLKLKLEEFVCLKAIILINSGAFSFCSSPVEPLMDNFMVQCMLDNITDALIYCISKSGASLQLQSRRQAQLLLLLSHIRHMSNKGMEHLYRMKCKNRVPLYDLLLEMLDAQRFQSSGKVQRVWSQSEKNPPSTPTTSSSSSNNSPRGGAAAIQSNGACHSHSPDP
# Chain of AR (gene 367) (P10275 whole entry, looked up): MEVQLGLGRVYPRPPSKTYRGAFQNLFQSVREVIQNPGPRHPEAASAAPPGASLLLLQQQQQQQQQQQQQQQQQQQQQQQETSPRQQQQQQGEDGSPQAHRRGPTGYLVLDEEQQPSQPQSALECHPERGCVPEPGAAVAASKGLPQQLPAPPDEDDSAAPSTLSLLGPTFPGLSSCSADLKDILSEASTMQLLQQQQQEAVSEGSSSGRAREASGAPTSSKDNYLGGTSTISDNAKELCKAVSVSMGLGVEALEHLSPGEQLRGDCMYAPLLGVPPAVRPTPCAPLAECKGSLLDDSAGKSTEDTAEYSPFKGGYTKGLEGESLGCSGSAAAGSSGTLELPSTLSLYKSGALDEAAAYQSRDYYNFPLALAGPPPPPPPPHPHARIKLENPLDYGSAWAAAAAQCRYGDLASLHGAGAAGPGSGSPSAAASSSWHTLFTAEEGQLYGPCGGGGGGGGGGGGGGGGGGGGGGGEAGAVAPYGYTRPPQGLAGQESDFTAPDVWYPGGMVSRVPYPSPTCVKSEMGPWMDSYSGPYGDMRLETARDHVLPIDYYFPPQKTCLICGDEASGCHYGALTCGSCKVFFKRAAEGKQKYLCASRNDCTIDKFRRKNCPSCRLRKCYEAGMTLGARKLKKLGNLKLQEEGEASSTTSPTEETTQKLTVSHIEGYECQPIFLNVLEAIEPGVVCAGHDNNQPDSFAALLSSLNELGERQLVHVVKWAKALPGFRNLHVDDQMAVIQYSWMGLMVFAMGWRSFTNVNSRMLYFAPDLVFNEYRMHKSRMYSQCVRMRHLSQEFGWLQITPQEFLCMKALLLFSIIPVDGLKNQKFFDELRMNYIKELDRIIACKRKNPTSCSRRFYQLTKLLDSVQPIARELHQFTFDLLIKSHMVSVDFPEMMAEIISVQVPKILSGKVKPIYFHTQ
# Chain of Luciferin 4-monooxygenase (Photinus pyralis) (P08659 whole entry, looked up): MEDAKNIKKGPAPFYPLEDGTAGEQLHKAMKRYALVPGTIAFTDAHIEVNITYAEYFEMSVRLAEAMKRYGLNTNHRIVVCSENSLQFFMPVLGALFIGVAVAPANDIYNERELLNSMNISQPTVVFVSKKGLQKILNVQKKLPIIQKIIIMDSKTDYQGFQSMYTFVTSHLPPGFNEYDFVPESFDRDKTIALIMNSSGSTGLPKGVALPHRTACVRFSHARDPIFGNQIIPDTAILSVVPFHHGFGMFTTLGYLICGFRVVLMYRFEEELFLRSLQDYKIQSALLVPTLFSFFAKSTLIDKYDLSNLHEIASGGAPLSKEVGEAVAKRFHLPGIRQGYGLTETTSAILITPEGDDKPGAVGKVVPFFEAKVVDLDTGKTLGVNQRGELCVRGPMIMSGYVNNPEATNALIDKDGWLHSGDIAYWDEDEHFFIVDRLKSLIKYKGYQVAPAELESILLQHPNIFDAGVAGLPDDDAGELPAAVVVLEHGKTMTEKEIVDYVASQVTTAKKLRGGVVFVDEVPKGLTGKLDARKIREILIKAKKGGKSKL
# Chain of Estrogen receptor beta (Homo sapiens) (Q92731 whole entry, looked up, the tested form may be a part): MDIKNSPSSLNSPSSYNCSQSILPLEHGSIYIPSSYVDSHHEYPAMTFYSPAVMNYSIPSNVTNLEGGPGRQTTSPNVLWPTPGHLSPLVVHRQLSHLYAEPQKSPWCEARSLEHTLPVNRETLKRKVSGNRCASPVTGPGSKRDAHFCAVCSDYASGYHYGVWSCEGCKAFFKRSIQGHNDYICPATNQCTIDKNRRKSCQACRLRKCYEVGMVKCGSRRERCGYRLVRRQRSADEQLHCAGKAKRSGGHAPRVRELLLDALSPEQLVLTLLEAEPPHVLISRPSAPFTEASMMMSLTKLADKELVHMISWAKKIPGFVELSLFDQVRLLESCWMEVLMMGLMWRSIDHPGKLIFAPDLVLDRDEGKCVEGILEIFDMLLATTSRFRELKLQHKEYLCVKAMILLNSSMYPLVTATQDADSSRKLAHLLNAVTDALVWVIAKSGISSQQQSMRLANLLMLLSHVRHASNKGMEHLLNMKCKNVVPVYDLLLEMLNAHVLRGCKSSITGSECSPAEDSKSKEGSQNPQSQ
# Chain of chicken Estrogen Receptor (ESR1), ESR1 (gene 396099) (P06212 whole entry, looked up, the tested form may be a part): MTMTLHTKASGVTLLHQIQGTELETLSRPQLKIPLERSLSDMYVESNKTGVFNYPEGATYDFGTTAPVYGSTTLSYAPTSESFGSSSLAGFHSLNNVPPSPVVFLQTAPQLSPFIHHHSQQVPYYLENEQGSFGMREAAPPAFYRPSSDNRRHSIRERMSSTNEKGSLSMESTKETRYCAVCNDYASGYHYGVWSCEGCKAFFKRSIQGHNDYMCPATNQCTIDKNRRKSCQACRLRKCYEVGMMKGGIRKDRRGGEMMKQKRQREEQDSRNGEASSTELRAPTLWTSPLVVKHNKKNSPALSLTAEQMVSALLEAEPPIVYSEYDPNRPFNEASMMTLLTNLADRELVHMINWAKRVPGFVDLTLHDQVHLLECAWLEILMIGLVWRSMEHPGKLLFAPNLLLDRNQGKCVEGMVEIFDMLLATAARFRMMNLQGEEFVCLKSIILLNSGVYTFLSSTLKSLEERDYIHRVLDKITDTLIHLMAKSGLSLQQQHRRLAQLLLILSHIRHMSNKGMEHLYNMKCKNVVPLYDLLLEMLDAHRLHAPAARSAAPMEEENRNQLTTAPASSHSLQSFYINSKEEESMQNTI
# Chain of Estrogen receptor (Homo sapiens) (P03372 whole entry, looked up, the tested form may be a part): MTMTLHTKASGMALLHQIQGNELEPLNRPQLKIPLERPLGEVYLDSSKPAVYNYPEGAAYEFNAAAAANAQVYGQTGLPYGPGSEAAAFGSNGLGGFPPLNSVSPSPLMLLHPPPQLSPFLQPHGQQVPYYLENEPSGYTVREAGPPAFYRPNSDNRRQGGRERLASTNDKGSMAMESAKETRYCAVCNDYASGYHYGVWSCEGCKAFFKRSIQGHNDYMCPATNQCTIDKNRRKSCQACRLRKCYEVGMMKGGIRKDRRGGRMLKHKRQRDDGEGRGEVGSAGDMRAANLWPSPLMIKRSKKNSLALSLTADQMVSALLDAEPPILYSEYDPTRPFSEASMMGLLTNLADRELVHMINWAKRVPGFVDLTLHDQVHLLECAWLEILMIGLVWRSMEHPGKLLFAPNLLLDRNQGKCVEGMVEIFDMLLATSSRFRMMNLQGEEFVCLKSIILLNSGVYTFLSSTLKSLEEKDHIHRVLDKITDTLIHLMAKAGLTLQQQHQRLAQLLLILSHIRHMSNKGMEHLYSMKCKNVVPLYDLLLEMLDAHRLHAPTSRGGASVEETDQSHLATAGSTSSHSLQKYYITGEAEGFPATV
# Chain of GAL4 Transcription Factor (Internal Marker), GAL4 (gene 855828) (P04386 whole entry, looked up, the tested form may be a part): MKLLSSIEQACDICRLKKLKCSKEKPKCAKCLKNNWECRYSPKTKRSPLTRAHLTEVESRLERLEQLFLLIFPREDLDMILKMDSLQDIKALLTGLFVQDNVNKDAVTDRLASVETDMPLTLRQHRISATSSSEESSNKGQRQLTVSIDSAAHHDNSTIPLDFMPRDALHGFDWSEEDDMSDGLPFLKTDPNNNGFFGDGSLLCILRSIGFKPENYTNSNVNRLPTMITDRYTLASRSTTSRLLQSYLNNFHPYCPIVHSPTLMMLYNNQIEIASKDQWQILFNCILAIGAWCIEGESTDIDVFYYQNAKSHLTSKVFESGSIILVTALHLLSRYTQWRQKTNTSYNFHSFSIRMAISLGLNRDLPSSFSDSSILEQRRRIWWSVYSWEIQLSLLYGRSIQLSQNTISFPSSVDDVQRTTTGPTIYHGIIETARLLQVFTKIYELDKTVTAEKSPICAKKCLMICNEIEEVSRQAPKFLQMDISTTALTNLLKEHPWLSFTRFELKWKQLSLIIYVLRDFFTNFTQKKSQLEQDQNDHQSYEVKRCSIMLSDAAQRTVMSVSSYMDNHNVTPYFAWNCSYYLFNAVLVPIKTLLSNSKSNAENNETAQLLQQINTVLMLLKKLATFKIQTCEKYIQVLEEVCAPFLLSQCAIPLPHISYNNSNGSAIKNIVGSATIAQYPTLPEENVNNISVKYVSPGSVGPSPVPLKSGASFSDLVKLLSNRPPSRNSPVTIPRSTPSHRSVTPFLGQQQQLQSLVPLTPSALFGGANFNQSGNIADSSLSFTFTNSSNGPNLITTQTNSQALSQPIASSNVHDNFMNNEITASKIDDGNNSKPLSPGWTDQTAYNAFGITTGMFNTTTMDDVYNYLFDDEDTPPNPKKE
smiles,measurement,setting,value
COP(=S)(OC)Oc1ccc(SC)c(C)c1,outcome,[1],inactive
same,outcome,[2],inactive
same,AC50,[3],66.9 µM (active)
same,AC50,[4],11.8 µM (active)
same,outcome,[5],inactive
same,AC50,[6],5.04 µM (active)
same,AC50,[7],45.9 µM (active)
same,AC50,[8],25.6 µM (active)
same,AC50,[9],26.5 µM (active)
same,AC50,[10],26.6 µM (active)
same,outcome,[11],inactive
same,AC50,[12],22.2 µM (active)
same,outcome,[13],inactive
Oc1ccc(Cl)cc1Cc1ccccc1,outcome,[1],inactive
same,outcome,[2],inactive
same,AC50,[3],3.36 µM (active)
same,AC50,[4],2.69 µM (active)
same,AC50,[5],18.2 µM (active)
same,AC50,[6],2.63 µM (active)
same,outcome,[7],inactive
same,outcome,[8],inactive
same,AC50,[10],2.74 µM (active)
same,AC50,[11],18.3 µM (active) [middle of 9 runs]
same,outcome,[14],inactive
same,AC50,[15],11.2 µM (active)
same,outcome,[12],inactive
CCCN(CCOc1c(Cl)cc(Cl)cc1Cl)C(=O)n1ccnc1,outcome,[1],inactive
same,outcome,[2],inactive
same,outcome,[3],inactive
same,outcome,[4],inactive
same,AC50,[5],37.3 µM (active)
same,outcome,[8],inactive
same,AC50,[11],74.9 µM (active)
same,outcome,[12],inactive
COP(=O)(OC)OC=C(Cl)Cl,outcome,[1],inactive
CC1(c2ccc(Oc3ccccc3)cc2)OC(=O)N(Nc2ccccc2)C1=O (stereo not drawn),outcome,[1],inactive
same,AC50,[5],1.01 µM (active)
same,AC50,[11],45.8 µM (active)
O=C(Nc1ccccc1)Nc1cnns1,outcome,[1],inactive
same,AC50,[5],28.6 µM (active)
same,outcome,[11],inactive
CN1CSC(=S)N(C)C1,AC50,[1],40.5 µM (active)
same,AC50,[5],50 µM (active)
same,AC50,[16],31.5 µM (active)
same,AC50,[11],39.7 µM (active)
O=C(O)CCCOc1ccc(Cl)cc1Cl,outcome,[5],inactive
same,outcome,[11],inactive
same,outcome,[15],inactive
CCc1ccc(C(=O)NN(C(=O)c2cc(C)cc(C)c2)C(C)(C)C)cc1,AC50,[5],50 µM (active)
same,outcome,[11],inactive
OCCOc1ccccc1,outcome,[11],inactive
CC(C)(C)C(O)C(Oc1ccc(Cl)cc1)n1cncn1 (stereo not drawn),outcome,[5],inactive
same,outcome,[11],inactive
CCC(C)(C)C(=O)OC1=C(c2ccc(Cl)cc2Cl)C(=O)OC12CCCCC2,AC50,[5],81.9 µM (active)
same,AC50,[11],12.3 µM (active)
same,outcome,[15],inactive
Cc1[nH]c(=O)n(C(C)(C)C)c(=O)c1Cl,outcome,[5],inactive
same,outcome,[11],inactive
same,outcome,[15],inactive
O=[N+]([O-])c1c(Cl)c(Cl)c(Cl)c(Cl)c1Cl,AC50,[5],58.6 µM (active)
same,AC50,[11],72.3 µM (active)
same,outcome,[14],inactive
same,AC50,[15],74.6 µM (active)
ClC1C(Cl)C(Cl)C(Cl)C(Cl)C1Cl (stereo not drawn),outcome,[5],inactive
same,AC50,[11],60.1 µM (active)
same,outcome,[11],inactive
C[C@H]1[C@H](c2ccc(Cl)cc2)SC(=O)N1C(=O)NC1CCCCC1,AC50,[5],73 µM (active)
same,AC50,[11],79.9 µM (active)
same,outcome,[14],inactive
same,AC50,[15],19.1 µM (active)
CNC(=O)Oc1ccccc1OC(C)C,outcome,[11],inactive
O=C(O)COc1ccc(Cl)cc1Cl,outcome,[5],inactive
same,outcome,[11],inactive
N#Cc1c(Cl)c(Cl)c(Cl)c(C#N)c1Cl,AC50,[16],3.7 µM (active)
same,AC50,[11],1.54 µM (active)
CCOC1Oc2ccc(OS(C)(=O)=O)cc2C1(C)C (stereo not drawn),AC50,[5],25.7 µM (active)
same,AC50,[16],25.6 µM (active)
same,AC50,[15],50 µM (active)
CCN(CC)C(=O)SCc1ccc(Cl)cc1,AC50,[5],62.2 µM (active)
same,AC50,[11],75.9 µM (active)
Clc1ccccc1-c1nnc(-c2ccccc2Cl)nn1,outcome,[11],inactive
C#CCN1C(=O)COc2cc(F)c(N3C(=O)C4=C(CCCC4)C3=O)cc21,AC50,[5],50 µM (active)
same,outcome,[14],inactive
same,AC50,[15],64.5 µM (active)
CCC(C)(NC(=O)c1cc(Cl)c(C)c(Cl)c1)C(=O)CCl (stereo not drawn),AC50,[5],26.5 µM (active)
same,AC50,[11],9.16 µM (active)
CC(C)(C)C(O)/C(=C\c1ccc(Cl)cc1Cl)n1cncn1 (stereo not drawn),AC50,[11],81.1 µM (active)
CC(C)OC(=O)Nc1cccc(Cl)c1,AC50,[5],86.1 µM (active)
same,AC50,[11],79.6 µM (active)
O=C(NC(=O)c1c(F)cccc1F)Nc1ccc(OC(F)(F)C(F)OC(F)(F)F)c(Cl)c1 (stereo not drawn),outcome,[5],inactive
same,outcome,[16],inactive
CC[C@H](C)[C@H]1O[C@]2(C=C[C@@H]1C)C[C@@H]1C[C@@H](C/C=C(\C)[C@@H](O[C@H]3C[C@H](OC)[C@@H](O[C@H]4C[C@H](OC)[C@@H](O)[C@H](C)O4)[C@H](C)O3)[C@@H](C)/C=C/C=C3\CO[C@@H]4[C@H](O)C(C)=C[C@@H](C(=O)O1)[C@]34O)O2 (tested in a mixture with another compound),AC50,[5],4.08 µM (active)
same,AC50,[16],4.93 µM (active)
same,AC50,[11],6.89 µM (active)
O=[N+]([O-])/N=C1\NCCN1Cc1ccc(Cl)nc1,outcome,[5],inactive
same,outcome,[15],inactive
O=C(O)C(F)(F)C(F)(F)C(F)(F)C(F)(F)C(F)(F)C(F)(F)C(F)(F)F,outcome,[5],inactive
same,outcome,[11],inactive
